SMILES strings stand for the structures. Active and inactive are the calls of the source. How the source made its calls: active means hit-call score of the fitted dose curve at least 0.9, where 1 is the maximum; inactive means score below 0.9.

Read-out in this experiment: Interferon-gamma inducible Protein 10 (IP10), CXCL10 (gene 3627)
In words: BSK_KF3CT_IP10: BioMAP Diversity Plus: KF3CT Assay for Interferon-gamma inducible Protein 10 (IP10) Biomarker Activity (AID 2283068). As to conditions: primary human keratinocytes with fibroblasts; actives raise or lower the signal. As to the method: BSK_KF3CT is a cell-based, multiplexed-readout assay that uses keratinocytes and foreskin fibroblasts, a human skin primary cell co-culture, with measurements taken at 24 hours after chemical dosing in a 96-well plate.BSK_KF3CT_IP10 is an assay component measured in the BSK_KF3CT assay. It measures IP-10 antibody related to regulation of gene expression using ELISA technology.Data from the assay component BSK_KF3CT_IP10 was analyzed into 1 assay endpoint. This assay endpoint, BSK_KF3CT_IP10, was analyzed with bidirectional fitting relative to DMSO as the negative control and baseline of activity. Using a type of binding reporter, gain or loss-of-signal activity can be used to understand changes in the signaling as they relate to the gene CXCL10. Furthermore, this assay endpoint can be referred to as a primary readout, because this assay has produced multiple assay endpoints where this one serves a signaling function. To generalize the intended target to other relatable targets, this assay endpoint is annotated to the cytokine intended target family, where the subfamily is chemotactic factor.
The levels of cell surface (or secreted, indicated by the prefix "s") biomarker endpoints were measured by ELISA. Overt cytotoxicity to cells in confluent adherent cultures (all systems other than the BT system) was assessed by measuring total protein levels using sulforhodamine B (SRB) staining in parallel cultures at the time of biomarker measurements, indicated as SRB endpoints. For proliferation assays for adherent cell types, individual cell types are cultured at sub-confluence and relative cell numbers quantified by SRB staining at time points optimized for each system (48 h: 3C and CASM3C systems; 72 h: BT and HDF3CGF systems; 96 h: SAg system). SRB was performed by staining cells with 0.1% SRB after fixation with 10% TCA and reading wells at 560 nm.Viability and proliferation of PBMC (T cells) was quantified by Alamar Blue reduction for the SAg and BT systems. For PBMC viability (referred to as PBMC Cytotoxicity within the assay endpoint names), cells were plated (75,000/well in a 96-well plate) and then chemical samples added for 1 h before addition of activators, SEB and TSST-1 (20 ng/mL final concentration each). Cells were incubated for 90 h. Then, Alamar Blue (20 uL/well) (Invitrogen, Cat DAL1100) was added for 6 h, and the plates were read with a fluorescence microplate reader at 546/580 nm (excitation/emission). For PBMC proliferation, cells were plated and activated as above but incubated for only 16 h prior to addition of Alamar Blue. Plates were read after 6 h.
For `CCOP(=S)(OCC)Oc1nc(Cl)n(C(C)C)n1`, the outcome was inactive.

With `Clc1nc(Cl)nc(Nc2ccccc2Cl)n1`, the result was inactive.

Turning to `COc1cc(Cl)c(OC)cc1Cl`, the result was inactive.

For `CS(=O)(=O)c1ccc(C(=O)C2C(=O)CCCC2=O)c([N+](=O)[O-])c1`, the result was inactive.

`COC(=O)NS(=O)(=O)c1ccc(N)cc1`: the outcome was inactive.

Turning to `COP(=S)(OC)Oc1ccc([N+](=O)[O-])c(C)c1`, the result was inactive.

Turning to `COCc1cnc(C2=NC(C)(C(C)C)C(=O)N2)c(C(=O)O)c1` (stereo not given), the AC50 is 12.3 µM (active).

`CO/N=C(/C1=NOCCO1)c1ccccc1Oc1ncnc(Oc2ccccc2Cl)c1F`: the AC50 is 7.33 µM (active).

Regarding `OC(c1ccc(Cl)cc1)(c1ccc(Cl)cc1)C(Cl)(Cl)Cl`, the AC50 is 9.49 µM (active).

With `Cc1cc(C)nc(Nc2ccccc2)n1`, the result was inactive.

As for `COC(=O)NC(=S)Nc1ccccc1NC(=S)NC(=O)OC`, the result was inactive.

For `CC(C)N1C(=O)c2ccccc2NS1(=O)=O`, the result was inactive.

In the case of `CCSC(=O)N1CCCCCC1`, the result was inactive.

Turning to `N#Cc1c[nH]cc1-c1cccc2c1OC(F)(F)O2`, the result was inactive.

On to `Cc1cnc(C2=NC(C)(C(C)C)C(=O)N2)c(C(=O)O)c1` (stereo not given), for which the outcome was inactive.

In the case of `N#CN=C1SCCN1Cc1ccc(Cl)nc1`, the outcome was inactive.

Consider `CN/C(=N\[N+](=O)[O-])NCc1cnc(Cl)s1`, for which the result was inactive.

In the case of `CCOc1cc(C(C)(C)C)ccc1C1COC(c2c(F)cccc2F)=N1` (stereo not given), the AC50 is 17.3 µM (active).

Regarding `COCC(C)N(C(=O)CCl)c1c(C)csc1C` (stereo not given), the outcome was inactive.

On to `CC(C)C1(C)N=C(c2ncccc2C(=O)O)NC1=O` (stereo not given), for which the result was inactive.

With `CC(C)N1C(=O)N(c2ccccc2)CSC1=NC(C)(C)C`, the AC50 is 33.2 µM (active).

In the case of `O=P(O)(O)CCCl`, the result was inactive.

On to `COC(=O)N(C(=O)N1CO[C@@]2(C(=O)OC)Cc3cc(Cl)ccc3C2=N1)c1ccc(OC(F)(F)F)cc1`, for which the AC50 was 13.3 µM (active).

Consider `C=C(C)CN(CC)c1c([N+](=O)[O-])cc(C(F)(F)F)cc1[N+](=O)[O-]`, for which the AC50 was 14.9 µM (active).

With `CCOc1nc(F)cc2nc(S(=O)(=O)Nc3c(Cl)cccc3Cl)nn12`, the AC50 was 34 µM (active).

As for `Cn1c(-c2ccccc2)cc(-c2ccccc2)[n+]1C`, the AC50 is 7.72 µM (active).

As for `Clc1cccc(C(Cl)(Cl)Cl)n1`, the outcome was inactive.

With `CS(=O)(=O)c1cc(C(F)(F)F)ccc1C(=O)c1cnoc1C1CC1`, the result was inactive.

Regarding `CCCC(=NOCC)C1=C(O)CC(CC(C)SCC)CC1=O` (stereo not given), the result was inactive.

With `CCC(C)n1c(=O)[nH]c(C)c(Br)c1=O` (stereo not given), the outcome was inactive.

On to `CCN(CC)c1nc(C)cc(OP(=S)(OC)OC)n1`, for which the outcome was inactive.

For `Cc1c(COC(=O)[C@@H]2[C@H](/C=C(\Cl)C(F)(F)F)C2(C)C)cccc1-c1ccccc1`, the result was inactive.

Regarding `CSC(=O)c1c(C(F)F)nc(C(F)(F)F)c(C(=O)SC)c1CC(C)C`, the outcome was inactive.

In the case of `CC(C)Nc1nc(Cl)nc(NC(C)C)n1`, the outcome was inactive.

In the case of `CC(C)NC(=O)N1CC(=O)N(c2cc(Cl)cc(Cl)c2)C1=O`, the outcome was inactive.

Regarding `Cc1nc(N(C)C)nc(OC(=O)N(C)C)c1C`, the outcome was inactive.

Turning to `COP(=O)(OC)O/C(C)=C/C(=O)N(C)C`, the outcome was inactive.

On to `CCN(CC)C(=O)C(C)Oc1cccc2ccccc12` (stereo not given), for which the result was inactive.

Take `CC1(C)CON(Cc2ccccc2Cl)C1=O`: the outcome was inactive.

With `COc1cc(OC)nc(NC(=O)NS(=O)(=O)c2ncccc2OCC(F)(F)F)n1`, the outcome was inactive.

Broadly, the AC50 is the concentration giving half of the maximal activity seen.

The record behind these values is PubChem BioAssay (EPA / NIEHS).
